According to PMC6792352, “Limited Chemical Structural Diversity Found to Modulate Thyroid Hormone Receptor in the Tox21 Chemical Library” (Environmental Health Perspectives, 2019):
Counter-ions that a name gives are not always drawn.

These molecules were tested on thyroid hormone receptor (endogenous TRα and TRβ). Conditions: read-out: Average AC50 (uM) GH3-TRE-Antag, antagonist mode, 1 nM T3, no GH3 cytotoxicity hit.
Parameters: species or system GH3-TRE-Luc (rat pituitary); GH3-TRE-Luc luciferase reporter, antagonist mode against 1 nM T3, loss of signal, qHTS

| Compound | AC50 |
| --- | --- |
| Cn1cnc2c(F)c(Nc3ccc(Br)cc3Cl)c(C(=O)NOCCO)cc21 [Selumetinib] | 12.5 µM |
| OC1CCCCCCCCCCC1 [Cyclododecanol] | 47.7 µM |
| CCCC1C(CC)=CC(CC)=CN1c1ccccc1 (centres unmarked) [3,5-Diethyl-1-phenyl-2-propyl-1,2-dihydropyridine] | 53.9 µM |
| CCCCCCCCCCCCCCCC(=O)OC[C@H](O)[C@H]1OC(=O)C(O)=C1O [Ascorbyl palmitate] | > 50 µM |
| Oc1ccc(C(=C(Cl)Cl)c2ccc(O)cc2)cc1 [Bis(4-hydroxyphenyl)-2,2-dichloroethylene] | 38.4 µM |
| O=C1CCCCCCCCCCCC(=O)OCCO1 [1,4-Dioxacycloheptadecane-5,17-dione] | 47.7 µM |
| CCCCNc1ccc(C(=O)OCCN(C)C)cc1 [Tetracaine hydrochloride] | 11.2 µM |
| OCC#CCO [2-Butyne-1,4-diol] | 58.8 µM |
| CC(=O)Oc1ccc(C2(c3ccc(OC(C)=O)cc3)C(=O)Nc3ccccc32)cc1 [Oxyphenisatin acetate] | > 50 µM |
| CC(C)Oc1cccc(NC(=O)c2ccccc2C(F)(F)F)c1 [Flutolanil] | > 90 µM |
| CCCCCCCCCCCCCC(=O)OCC(O)CO (centres unmarked) [Tetradecanoic acid, 2,3-dihydroxypropyl ester] | 61.9 µM |
| Cc1ccc(Nc2nccc(N(C)c3ccc4c(C)n(C)nc4c3)n2)cc1S(N)(=O)=O [Pazopanib] | 14 µM |
| O=C(O)c1cc(I)cc(I)c1I [2,3,5-Triiodobenzoic acid] | > 100 µM |
| COC(=O)NC(=S)Nc1ccccc1NC(=S)NC(=O)OC [Thiophanate-methyl] | 78.1 µM |
